Screening results: PubChem, Buhrlage Lab, Dana-Farber Cancer Institute and Novartis Institutes for BioMedical Research (Cambridge, Mass)
USP8 inh – inhibitors of human USP8 deubiquitinase. 4.2% of 47,000 active. P40818. purified USP8, Ub-rhodamine cleavage fluorescence, 30 min. AID 1645853. inhibition, % at 20 µM
UCHL1 block – human UCHL1 deubiquitinase inhibition; purified UCHL1, Ub-rhodamine cleavage fluorescence; P09936; AID 1645859; 0.2% of 47,000 active; inhibition, % at 20 µM
USP30 block – inhibitors of human USP30 deubiquitinase | 5.3% of 47,000 active | inhibition, % at 25 µM | purified USP30, Ub-rhodamine cleavage fluorescence
USP17 inh – inhibitors of human USP17 deubiquitinase; A8MUK1; purified USP17, Ub-rhodamine cleavage fluorescence, 3 h; inhibition, % at 50 µM; 6.5% of 47,000 active; AID 1645855
Target sequence (A8MUK1 whole entry, looked up): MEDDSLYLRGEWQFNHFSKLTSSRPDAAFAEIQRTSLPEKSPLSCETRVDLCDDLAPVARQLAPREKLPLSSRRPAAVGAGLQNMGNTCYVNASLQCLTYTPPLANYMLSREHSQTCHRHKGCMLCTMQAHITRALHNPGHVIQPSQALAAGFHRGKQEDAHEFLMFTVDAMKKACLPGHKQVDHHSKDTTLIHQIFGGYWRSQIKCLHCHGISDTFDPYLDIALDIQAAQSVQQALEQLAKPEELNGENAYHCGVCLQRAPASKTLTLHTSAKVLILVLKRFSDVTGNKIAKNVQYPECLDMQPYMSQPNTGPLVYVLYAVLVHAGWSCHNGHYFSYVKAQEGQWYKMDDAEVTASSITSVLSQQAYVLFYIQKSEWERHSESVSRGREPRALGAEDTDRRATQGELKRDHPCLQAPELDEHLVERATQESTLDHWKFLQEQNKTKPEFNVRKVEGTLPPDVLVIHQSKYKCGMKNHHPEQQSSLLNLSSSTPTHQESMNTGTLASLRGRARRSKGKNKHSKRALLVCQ
USP10 inh – human USP10 deubiquitinase inhibition | 1.1% of 47,000 active | Q14694 | purified USP10, Ub-rhodamine fluorescence, 60 min | inhibition, % at 20 µM
USP7 block – blocks human USP7 ubiquitin-rhodamine cleavage; inhibition, % at 20 µM; 0.3% of 47,000 active; purified USP7, Ub-rhodamine cleavage fluorescence; AID 1645854
* = called active by the depositor; i = inactive; / = no result given. Most compounds without a hit are left out; they make up all but 13% or so of the library. Rule as the data show it: active = inhibition above about 30%; inactive = the rest.

SMILES | USP8 inh | UCHL1 block | USP30 block | USP17 inh | USP10 inh | USP7 block
COCCN1CCO[C@H]2CCN(C(=O)c3ccnnc3)CC[C@@H]21 | -45 | -3 | 6 | -3 | 0 | -3
O=C(COC(=O)C(O)(c1ccccc1)c1ccccc1)c1ccc2c(c1)OCCO2 | 3 | 3 | -7 | 0 | 0 | 2
Cn1ccnc1CN1C(=O)CO[C@H]2CN(Cc3ccncc3)C[C@H]21 | -16 | 0 | 4 | 1 | 0 | 2
COc1c2c(c(O)c3c1C(=O)c1c(cc(O)c(C)c1O)C3=O)-c1c(cc3c(c1O)C(=O)OC3O)CC2 (configuration not stated) | 72* | 69* | 59* | 94* | 75* | 55*
Cc1ccc(C2SCC(=O)Nc3c2c(=O)[nH]n3C2CCCCC2)cc1 (configuration not stated) | 88* | 1 | 17 | 22 | 20 | 23
CC1(C)CC(n2[nH]c(=O)c3c2NC(=O)CSC3c2ccc(OCc3ccccc3)cc2)CCO1 (configuration not stated) | 25 | 1 | 53* | 25 | 4 | 2
N#Cc1ccc(NC(=O)c2ccccc2Oc2ccccc2)cc1Cl | 2 | 5 | 16 | -26 | 6 | 4
CN(C)[C@H]1C(=O)C(C(N)=O)=C(O)C2(O)C(=O)C3=C(O)c4c(O)cccc4C(C)(O)C3C(O)C12 (some centres not stated) | -94 | 43* | i | -116 | -8 | 5
COc1ccc(C2SCC(=O)Nc3c2c(=O)[nH]n3C2CCCCCC2)cc1 (configuration not stated) | 25 | 0 | 10 | 50* | 6 | -2
COc1ccc(C2SCC(=O)Nc3c2c(=O)[nH]n3C2CCCC2)cc1 (configuration not stated) | -2 | -6 | 0 | -8 | 3 | -2
Cn1ccnc1CN1CCOC2(CCCN(c3ncccn3)C2)C1 (configuration not stated) | -129 | 1 | 21 | -7 | 2 | 6
c1cc(-c2nccc(CN3CCCC4(CCCCC4)C3)n2)ccn1 | 37* | 1 | 24 | 14 | 0 | -1
COc1cc(O)cc2c1C(=O)O[C@@H](C)CCCC(=O)CCCCC2 | -14 | 3 | 21 | 12 | 1 | 2
CC(C)(C)c1cn(C[C@H]2CC3CCN2C[C@@H]3C(=O)Nc2ccccc2)nn1 (some centres not stated) | -10 | -2 | -11 | -14 | -3 | -11
COC(=O)/C=C/c1ccc(OP(N)(=O)OC)cc1 (configuration not stated) | -3 | 0 | 9 | 0 | -3 | 0
CCCCC[C@H](O)C1C(=O)O[C@H](C)[C@@H](O)/C=C/C=C/C=C\C=C/C=C(\C)[C@@H](O)[C@H](O)[C@H](O)C[C@H](O)C[C@@H](O)C[C@@H](O)C[C@@H](O)C[C@H]1O (some centres not stated) | -103 | -20 | -235 | -89 | -12 | -54
CCOc1ccc(C2SCC(=O)Nc3c2c(=O)[nH]n3C2CCCCC2)cc1 (configuration not stated) | 88* | 1 | 35* | 14 | 10 | 18
O=C(Cc1c[nH]c2ccccc12)N1C[C@@H](O)[C@H](N2CCCC2)C1 | -1 | -2 | -24 | -12 | -1 | 1
Cn1c(=O)n(C)c2cc(CNCCc3c[nH]c4ccccc34)ccc21 | -2 | -3 | 0 | -5 | 0 | /
COc1cc2c(c3oc4cccc(O)c4c(=O)c13)C1C=COC1O2 (configuration not stated) | 3 | 4 | 20 | 54* | 4 | -9
Cc1nn(Cc2ccccc2)c(Cl)c1C(=O)NC1CCCc2ccccc21 (configuration not stated) | 11 | 4 | 35* | 56* | 3 | -1
CCN1CC2ON=C(c3ccccc3C)C2C1 (configuration not stated) | 12 | 0 | 10 | 6 | 3 | 3
C/C=C1/CN2CC[C@]34C(=C(C(=O)OC)[C@H]1C[C@H]23)Nc1c(O)cccc14 | 86* | -4 | -99 | 37* | -4 | -1
O=C1CSC(c2ccc3c(c2)OCO3)c2c(-c3ccccc3)nn(-c3ccccc3)c2N1 (configuration not stated) | 19 | 11 | 30* | 10 | 6 | 11
COCc1cc(C2SCC(=O)Nc3c2c(-c2ccccc2)nn3-c2ccccc2)ccc1OC (configuration not stated) | -17 | 5 | 5 | 5 | -1 | 3
SMILES | USP8 inh | UCHL1 block | USP30 block | USP17 inh | USP10 inh | USP7 block
COC1=C(C2=C(OC)C(=O)c3cc4c(c(O)c3C2=O)C(=O)OC(C)C4)C(=O)c2c(cc3c(c2O)C(=O)OC(C)C3)C1=O (configuration not stated) | -27 | 40* | -42 | 70* | -9 | -67
CC1Oc2cc3c(-c4c(O)cc(O)c5c(O)c6c(cc45)OC(C)C(C)C6=O)c(O)cc(O)c3c(O)c2C(=O)C1C (configuration not stated) | 59* | 88* | 35* | 81* | 68* | 85*
COCC(C)NC(=O)c1cc2cccnc2n(Cc2ccc(F)cc2)c1=O (configuration not stated) | -1 | 2 | 31* | 38* | 0 | -68
O=C1NCC2(CCCN(Cc3ccncc3)C2)Oc2ccccc21 (configuration not stated) | -4 | -17 | -192 | -60 | -3 | -19
COCC(O)C1OC(=O)C(O)CC2C=CC3C4OC2(/C(C)=C\C1C)C3C(O)C(COC)C4OC(=O)c1ccc[nH]1 (configuration not stated) | 3 | 1 | 38* | 0 | 4 | 4
Cc1cc(C)nc(-n2nc(C)c3c2NC(=O)CSC3c2ccc(F)cc2F)n1 (configuration not stated) | 2 | 0 | 77* | 45* | -4 | -5
Cc1noc(C)c1CN1C[C@H](Oc2cccnc2)[C@H]2OCCC[C@H]21 | 0 | -2 | -12 | -25 | 2 | 3
O=C1CSC(c2ccc3c(c2)OCO3)c2c(n(C3CCCCCC3)[nH]c2=O)N1 (configuration not stated) | 83* | 4 | 33* | 19 | 24 | 16
COc1ccc(C2SCC(=O)Nc3c2c(=O)[nH]n3C2CCCCCC2)cc1OC (configuration not stated) | -4 | -3 | 0 | -10 | 1 | 1
O=C(O)c1cccc2nc3ccccc3nc12 | 8 | 11 | -10 | 39* | -1 | -2
O=C(NCc1ccc(F)cc1)[C@H]1CN2CCC1C[C@@H]2Cn1cc(-c2cccc(O)c2)nn1 (some centres not stated) | -17 | -2 | -32 | -34 | -5 | -6
COc1cccc2c1NC(=O)C21CCN(C(=O)Nc2cccc3ccccc23)CC1 | 97* | 20 | 20 | 92* | 3 | -19
